Compounds without any hit were thinned out: in the full panel of roughly 83,000, 20% have a hit.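 In brief: 96-well plates, 48 h treatment, single concentration, percent growth endpoint.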 Calls of active or inactive are those of the source. Rule for the calls: active = growth percent below 10; inactive = the rest.
The molecules below were run on OVCAR-8 ovarian (assay: NCI-60 one-dose screen, 48 h (100 = growth as untreated, 0 = no growth, -100 = all killed)). Conditions: 10 µM unless noted.

| SMILES | growth |
| --- | --- |
| CCOC(=O)CCC(NC(=O)C(Cc1ccc(N(CCCl)CCCl)cc1)NC=O)C(=O)OCC (configuration not stated) | 44.5% (inactive) |
| COC(=O)[C@@H](C)C[C@H](Cc1ccccc1)NC(=O)c1nc([C@@H](C[C@H](C(C)C)N(C)C(=O)[C@@H](NC(=O)[C@H]2CCCCN2C)C(C)C)OC(C)=O)sc1C(C)C | 2.95% (active) |
| CCCC(C)C1(CC)C(=O)NC(=O)N(C)C1=O (configuration not stated) | 98.8% (inactive) |
| C=CCCCCCCCCC(=O)[O-].C=CCCCCCCCCC(=O)[O-].[Zn+2] | 96.6% (inactive) |
| COc1ccc(C(O)(C(=O)O)c2ccc(OC)cc2)cc1 | 93.3% (inactive) |
| Nc1c(F)cc(-c2nc3cc(F)ccc3[se]2)cc1F | 95.5% (inactive) |
| CC(=O)O[C@@H]1CC[C@]2(C)[C@H]3CC[C@]4(C)C(=O)CC[C@H]4[C@@H]3C[C@@H]3SC(N)=N[C@@]32C1 | 76.8% (inactive) |
| N#CC1(C#N)C(c2ccc(N(CCCl)CCCl)cc2)OC23CCCCC2C1(C#N)C(=N)O3 (configuration not stated) | 80.6% (inactive) |
| CCCCNC(c1ccc(Cl)cc1)C(O)c1ccc(Cl)cc1 (configuration not stated) | 49% (inactive) |
| CCOC(=O)[C@@H](C)C[C@H](Cc1ccccc1)NC(=O)c1csc([C@@H](C[C@H](C(C)C)N(C)C(=O)[C@H](CC)NC(=O)[C@H]2CCCCN2C)OC(C)=O)n1 | 5.75% (active) |
| C[Se]C(=O)c1ccccc1OC(C)=O | 35.1% (inactive) |
| ClC1=C(Cl)C(Cl)(C2(Cl)C(Cl)=C(Cl)C(Cl)=C2Cl)C(Cl)=C1Cl | 0.392% (active) |
| CN[C@@]1(c2ccccc2Cl)CCCC[C@@H]1NCC1CCCO1 (some centres not stated) | 102% (inactive) |
| COc1cc2c(cc1OCc1ccccc1)C(CC(C)C)=[N+](C)CC2 | 73.5% (inactive) |
| CC(=O)O[C@H]1CC[C@H]2[C@@H]3CC=C4c5nc(-c6ccccc6)sc5CC[C@]4(C)[C@H]3CC[C@]12C | 77.9% (inactive) |
| COc1ccc(/C=C\c2cc(OC)c(OC)c(OC)c2)cc1OCC(=O)Nc1nc2ccc(OC(F)(F)F)cc2s1 | 43.2% (inactive) |
| CC(C)(C)C(=O)OCOP(=O)(NCc1ccccc1)C1CCCN(O)C1=O (configuration not stated) | 14.2% (inactive) |
| CC(=O)Nc1ccc(NC(=O)c2ccc([As](O)O)cc2)cc1 | 102% (inactive) |

| SMILES | growth |
| --- | --- |
| O[C@H](CN1CC1)[C@@H](O)CN1CC1 | 55% (inactive) |
| Cc1cc(C)c(CBr)c(C)c1 | 99.4% (inactive) |
| CCOP1(=O)CC(C)=C(Cl)C(P(=O)(OCC)OCC)C1 (configuration not stated) | 84.3% (inactive) |
| CC12CCC3C(CCC4=CC(=O)CCC43CF)C1CCC2=O (configuration not stated) | 94.3% (inactive) |
| C=C1[C@@H](C)[C@H]2[C@H](Cc3ccccc3)NC(=O)[C@]23[C@@H](O)/C=C/[C@@](C)(O)C(=O)[C@@H](C)C/C=C/[C@H]3[C@@H]1O | 69.3% (inactive) |
| NC(=O)C(Br)c1ccccc1 (configuration not stated) | 90.8% (inactive) |
| CCC(=O)Nc1ccc(Cl)c(Cl)c1 | 100% (inactive) |
| CC[C@H](C)[C@@H]1OC(=O)C(C)(C)[C@H](O)[C@H](Cc2ccccc2)OC(=O)[C@H](C(C)C)OC(=O)[C@@H](NC(=O)c2cccc(NC=O)c2O)[C@@H](C)OC1=O | 51.3% (inactive) |
| NC(=S)c1cn(C2OC(CO)C(O)C2O)c2ncnc(N)c12 (configuration not stated) | 3.53% (active) |
| Nc1ncnc2n[nH]nc12 | 57.8% (inactive) |
| COc1cc(/C=C/[N+](=O)[O-])cc(OC)c1 | 13.8% (inactive) |
| Clc1cccc(NCOOC2(OOCNc3cccc(Cl)c3)CCCCCC2)c1 | 93.9% (inactive) |
| Brc1ccc2c(c1)c(-c1nc(-c3c[nH]c4ncccc34)cs1)cn2CCN1CCOCC1 | 45.6% (inactive) |
| O=C1C(Cl)=C(N2CCOCC2)C(=O)c2ccccc21 | 68.2% (inactive) |
| CC1=C(CCCNS(C)(=O)=O)C2=C(C)C3(CC3)[C@@](C)(O)C(=O)C2=C1 | 6.9% (active) |
| CCN(CCO)C(Cc1ccccc1)c1ccccc1 (configuration not stated) | 109% (inactive) |
| CCCCC1(CCC)C(=O)NC(=S)NC1=O | 128% (inactive) |
| CC[C@H](C)[C@H](NC(=O)[C@H]1CCCCN1C)C(=O)N(C)[C@H](CC(=O)c1nc(C(=O)N[C@@H](Cc2ccccc2)C[C@H](C)C(=O)O)cs1)C(C)C | 96.9% (inactive) |

The molecules below were run on OVCAR-5 ovarian in the same assay as above. Conditions: 10 µM unless noted.

| SMILES | growth |
| --- | --- |
| CCOC(=O)CCC(NC(=O)C(Cc1ccc(N(CCCl)CCCl)cc1)NC=O)C(=O)OCC (configuration not stated) | 42.9% (inactive) |
| COC(=O)[C@@H](C)C[C@H](Cc1ccccc1)NC(=O)c1nc([C@@H](C[C@H](C(C)C)N(C)C(=O)[C@@H](NC(=O)[C@H]2CCCCN2C)C(C)C)OC(C)=O)sc1C(C)C | 27.1% (inactive) |
| CCCC(C)C1(CC)C(=O)NC(=O)N(C)C1=O (configuration not stated) | 109% (inactive) |
| C=CCCCCCCCCC(=O)[O-].C=CCCCCCCCCC(=O)[O-].[Zn+2] | 106% (inactive) |
| COc1ccc(C(O)(C(=O)O)c2ccc(OC)cc2)cc1 | 103% (inactive) |
| Nc1c(F)cc(-c2nc3cc(F)ccc3[se]2)cc1F | 31.1% (inactive) |
| CC(=O)O[C@@H]1CC[C@]2(C)[C@H]3CC[C@]4(C)C(=O)CC[C@H]4[C@@H]3C[C@@H]3SC(N)=N[C@@]32C1 | 98.7% (inactive) |
| N#CC1(C#N)C(c2ccc(N(CCCl)CCCl)cc2)OC23CCCCC2C1(C#N)C(=N)O3 (configuration not stated) | 105% (inactive) |
| CCCCNC(c1ccc(Cl)cc1)C(O)c1ccc(Cl)cc1 (configuration not stated) | 56% (inactive) |
| CCOC(=O)[C@@H](C)C[C@H](Cc1ccccc1)NC(=O)c1csc([C@@H](C[C@H](C(C)C)N(C)C(=O)[C@H](CC)NC(=O)[C@H]2CCCCN2C)OC(C)=O)n1 | 31.5% (inactive) |
| C[Se]C(=O)c1ccccc1OC(C)=O | 54.3% (inactive) |
| ClC1=C(Cl)C(Cl)(C2(Cl)C(Cl)=C(Cl)C(Cl)=C2Cl)C(Cl)=C1Cl | 16.1% (inactive) |
| CN[C@@]1(c2ccccc2Cl)CCCC[C@@H]1NCC1CCCO1 (some centres not stated) | 97.4% (inactive) |
| COc1cc2c(cc1OCc1ccccc1)C(CC(C)C)=[N+](C)CC2 | 93% (inactive) |
| CC(=O)O[C@H]1CC[C@H]2[C@@H]3CC=C4c5nc(-c6ccccc6)sc5CC[C@]4(C)[C@H]3CC[C@]12C | 75.9% (inactive) |
| N#CC1(c2ccccc2)CCN(Cc2ccccc2)CC1 | 98% (inactive) |
| COc1ccc(/C=C\c2cc(OC)c(OC)c(OC)c2)cc1OCC(=O)Nc1nc2ccc(OC(F)(F)F)cc2s1 | 112% (inactive) |
| CC(=O)Nc1ccc(NC(=O)c2ccc([As](O)O)cc2)cc1 | 140% (inactive) |

| SMILES | growth |
| --- | --- |
| O[C@H](CN1CC1)[C@@H](O)CN1CC1 | 103% (inactive) |
| Cc1cc(C)c(CBr)c(C)c1 | 96.6% (inactive) |
| CCOP1(=O)CC(C)=C(Cl)C(P(=O)(OCC)OCC)C1 (configuration not stated) | 82.9% (inactive) |
| CC12CCC3C(CCC4=CC(=O)CCC43CF)C1CCC2=O (configuration not stated) | 118% (inactive) |
| C=C1[C@@H](C)[C@H]2[C@H](Cc3ccccc3)NC(=O)[C@]23[C@@H](O)/C=C/[C@@](C)(O)C(=O)[C@@H](C)C/C=C/[C@H]3[C@@H]1O | 38.1% (inactive) |
| NC(=O)C(Br)c1ccccc1 (configuration not stated) | 114% (inactive) |
| CCC(=O)Nc1ccc(Cl)c(Cl)c1 | 92.9% (inactive) |
| CC[C@H](C)[C@@H]1OC(=O)C(C)(C)[C@H](O)[C@H](Cc2ccccc2)OC(=O)[C@H](C(C)C)OC(=O)[C@@H](NC(=O)c2cccc(NC=O)c2O)[C@@H](C)OC1=O | 103% (inactive) |
| NC(=S)c1cn(C2OC(CO)C(O)C2O)c2ncnc(N)c12 (configuration not stated) | -29.6% (active) |
| Nc1ncnc2n[nH]nc12 | 59.3% (inactive) |
| COc1cc(/C=C/[N+](=O)[O-])cc(OC)c1 | 13.8% (inactive) |
| Clc1cccc(NCOOC2(OOCNc3cccc(Cl)c3)CCCCCC2)c1 | 96.6% (inactive) |
| Brc1ccc2c(c1)c(-c1nc(-c3c[nH]c4ncccc34)cs1)cn2CCN1CCOCC1 | 76.9% (inactive) |
| O=C1C(Cl)=C(N2CCOCC2)C(=O)c2ccccc21 | 119% (inactive) |
| CC1=C(CCCNS(C)(=O)=O)C2=C(C)C3(CC3)[C@@](C)(O)C(=O)C2=C1 | 2.82% (active) |
| CCN(CCO)C(Cc1ccccc1)c1ccccc1 (configuration not stated) | 93% (inactive) |
| CCCCC1(CCC)C(=O)NC(=S)NC1=O | 102% (inactive) |
| CC[C@H](C)[C@H](NC(=O)[C@H]1CCCCN1C)C(=O)N(C)[C@H](CC(=O)c1nc(C(=O)N[C@@H](Cc2ccccc2)C[C@H](C)C(=O)O)cs1)C(C)C | 107% (inactive) |
